The compounds below were run against Fibroblast growth factor 2 (Homo sapiens) (UniProt P09038) (assay: FGF2 binders on small-molecule microarrays, primary screen, biochemical, small-molecule microarray, 635/667 nm fluorescence (AID 1133)). Details: small-molecule microarray binding, FGF2, fluorescence 635/667; higher = more signal.
Chain of Fibroblast growth factor 2 (Homo sapiens) (P09038 whole entry, looked up): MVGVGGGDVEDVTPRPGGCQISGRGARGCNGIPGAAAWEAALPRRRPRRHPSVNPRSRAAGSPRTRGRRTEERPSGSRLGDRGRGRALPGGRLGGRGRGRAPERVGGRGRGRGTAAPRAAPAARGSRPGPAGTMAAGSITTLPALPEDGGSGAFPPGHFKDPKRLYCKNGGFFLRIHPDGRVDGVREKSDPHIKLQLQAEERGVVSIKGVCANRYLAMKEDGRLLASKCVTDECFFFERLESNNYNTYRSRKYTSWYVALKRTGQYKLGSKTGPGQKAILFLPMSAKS

| Structure (SMILES) | composite z-score |
| --- | --- |
| C=CC[C@@H]1C=C[C@H](ON=C2c3cc(OC)ccc3O[C@H](c3cccc(OC)c3)[C@H]2O)[C@@H](CO)O1 | 0.369 |
| COCCOC(=O)N1C(=O)[C@@]2(c3cc(C#CCNC(N)=O)ccc31)[C@H](c1ccc(O)cc1)N1[C@H](c3ccccc3)[C@H](c3ccccc3)OC(=O)[C@H]1[C@@H]2C(=O)N1CCCCCCC1 | 1.5 |
| CC(C)(C)N1C(=O)[C@H]2[C@H]3[C@H](O)[C@H](O)CC(=NOCc4ccccc4)[C@@H]3CC[C@H]2C1=O | 0.742 |
| O=C1C[C@]2(c3ccc([N+](=O)[O-])cc3)C(=O)N(CCN3CCOCC3)c3cc(CO)ccc3[C@H]2N1CC12CC3CC(CC(C3)C1)C2 | -1.54 |
| CC[C@@H](c1ccccc1)n1c(=O)n2n(c1=O)[C@H]1[C@H](O)[C@@H]3O[C@@H]3C(=NOCC(C)C)[C@H]1CC2 | 0.0571 |
| O=C1[C@H]2[C@H]3[C@H](O)[C@H](O)CC(=NO[C@@H]4O[C@H](CO)[C@@H](O)[C@H](O)[C@H]4O)[C@@H]3CC[C@H]2C(=O)N1Cc1ccc2c(c1)OCO2 | 0.289 |
| CC(C)=C1C(=O)C(c2ccccc2)=C2CN3C(=O)N(CCc4ccccc4)C(=O)[C@]3(Cc3ccc(F)cc3)[C@H]21 | -0.412 |
| CO[C@@H]1COC(=O)CCC[C@@H](C)[C@H](OC)COC(=O)[C@H](Cc2ccccc2)NC(=O)CC=C[C@H]1C | 0.273 |
| Cc1ccc(F)cc1S(=O)(=O)N[C@@H]1CCN(Cc2ccc(CC(C)C)cc2)C1 | -0.367 |
| CC(C)[Si]1(C(C)C)O[C@@H](c2ccccc2)c2cc(C3CC3)nc(-c3ccccc3)c21 | -0.246 |
